The values below come from PubChem BioAssay (NCI).

Compounds without any hit were thinned out: in the full panel of roughly 83,000, 20% have a hit.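 Values shown are percent growth following 48 h exposure of cells in 96-well plates to a single concentration of compound; below 10 was considered active.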 A number with no mark means an inactive call. Active and inactive are the calls of the source.

Test systems include HCT-15 colon; HT29 colon; SNB-75 CNS; SNB-19 CNS; PC-3 prostate; SK-MEL-5 melanoma; UACC-62 melanoma; LOX IMVI melanoma; SK-MEL-28 melanoma; SK-MEL-2 melanoma; EKVX NSCLC; SN12C renal; UO-31 renal; TK-10 renal; ACHN renal; CAKI-1 renal; A498 renal; CCRF-CEM leukemia; MOLT-4 leukemia; U251 CNS.
Holding throughout (experiment): NCI-60 one-dose screen, 48 h (100 = growth as untreated, 0 = no growth, -100 = all killed)
Common to all, as to conditions: 10 µM unless noted

For `O=C(/C=C/c1ccc(Cl)cc1)c1ccc(O)c(CN2CCN(c3cc4c(cc3F)c(=O)c(C(=O)O)cn4C3CC3)CC2)c1`, the growth in the experiment on HCT-15 colon was 45.4%; with HT29 colon, 33.8%; in the experiment with SNB-75 CNS it was 4.51% (active); in the experiment with SNB-19 CNS, 33.2%; in the experiment with PC-3 prostate it was 47.3%; in the experiment with SK-MEL-5 melanoma, 29.8%. The growth in the experiment with UACC-62 melanoma was 38.2%; in the experiment with LOX IMVI melanoma it was 38.6%; in the experiment on SK-MEL-28 melanoma it was 62.1%; in the experiment with SK-MEL-2 melanoma, 68.6%; in the experiment on EKVX NSCLC, 62.4%; in the experiment with SN12C renal it was 26.8%. Moreover, the growth in the experiment with UO-31 renal was 33.4%; in the experiment with TK-10 renal, 73.8%; with ACHN renal, 32.5%; with CAKI-1 renal, 45.5%; in the experiment with A498 renal it was 39.9%; in the experiment on CCRF-CEM leukemia, 43.9%. Moreover, the growth in the experiment with MOLT-4 leukemia is 66%.
For the molecule `CCN(CC)CCC(=O)Nc1ccc(Cn2nnc3c2C(=O)c2nnn(Cc4ccc(NC(=O)CCN(CC)CC)cc4)c2C3=O)cc1`, the growth with HCT-15 colon was 95.3%; in the experiment with HT29 colon it was -51% (active); in the experiment with SNB-75 CNS, -92.8% (active); with SNB-19 CNS it was -83.4% (active); in the experiment on U251 CNS, -85.1% (active); in the experiment with PC-3 prostate it was -1.02% (active). Besides, the growth with SK-MEL-5 melanoma was -96.8% (active); with UACC-62 melanoma, -79.6% (active); in the experiment with SK-MEL-28 melanoma, -60.9% (active); in the experiment on SN12C renal it was -50.1% (active); in the experiment with TK-10 renal it was 122%; in the experiment with ACHN renal it was 87.6%. The growth in the experiment with CAKI-1 renal is 85.9%; in the experiment with A498 renal, 14.6%; in the experiment on CCRF-CEM leukemia, -13% (active); in the experiment with MOLT-4 leukemia it was -28.9% (active).
Regarding `Cc1ccn2c(-c3csc(Nc4cccc(O)c4)n3)c(C)nc2c1`, the growth in the experiment with HCT-15 colon is 17.1%; in the experiment with HT29 colon, 61.7%; with SNB-75 CNS, -2.73% (active); with SNB-19 CNS, 49.2%; in the experiment with U251 CNS, 28.6%; in the experiment on PC-3 prostate it was 26.6%. Moreover, the growth is -42.9% (active) in the experiment on SK-MEL-5 melanoma; 21.5% with UACC-62 melanoma; 37.7% with SK-MEL-28 melanoma; 24.2% in the experiment on SK-MEL-2 melanoma; 20.8% in the experiment on SN12C renal; 40.4% with UO-31 renal. The growth in the experiment on TK-10 renal was 57.2%; with ACHN renal it was 26%; in the experiment on CAKI-1 renal, 80.6%; in the experiment on A498 renal, 64.7%; with CCRF-CEM leukemia, 23.7%; in the experiment with MOLT-4 leukemia it was -7.6% (active).
`COc1ccc(C(=O)c2sc3nc4c(cc3c2N)CCCC4)cc1OC`: the growth is 31.2% in the experiment with HCT-15 colon; 19% in the experiment on HT29 colon; 49.3% in the experiment with SNB-75 CNS; 71.3% in the experiment with SNB-19 CNS; 39.9% in the experiment with U251 CNS; 50.8% with PC-3 prostate. The growth with SK-MEL-5 melanoma is -11.4% (active); in the experiment on UACC-62 melanoma, 36.2%; in the experiment with SK-MEL-28 melanoma, 47.3%; with SK-MEL-2 melanoma it was 25.3%; with SN12C renal, 62.8%; with UO-31 renal it was 55.7%. The growth in the experiment with TK-10 renal was 83%; in the experiment on ACHN renal it was 63%; with CAKI-1 renal it was 57.9%; in the experiment on A498 renal, 34.9%; with CCRF-CEM leukemia, 28.9%; in the experiment on MOLT-4 leukemia, 6.5% (active).
As to `CC(=O)Oc1cc2cnc3c4cc(OC(C)=O)c(OC(C)=O)cc4ccc3c2cc1OC(C)=O`, the growth in the experiment on HCT-15 colon was 25.1%; in the experiment with HT29 colon, 17.4%; with SNB-75 CNS, -5.27% (active); with SNB-19 CNS, 33.9%; in the experiment with PC-3 prostate, 21.6%; with SK-MEL-5 melanoma it was 13.1%. Besides, the growth was -22% (active) in the experiment with UACC-62 melanoma; 10.6% in the experiment with LOX IMVI melanoma; 42.7% in the experiment with SK-MEL-28 melanoma; 56.3% in the experiment on SK-MEL-2 melanoma; 14.6% in the experiment with SN12C renal; -2.09% (active) in the experiment on UO-31 renal. Besides, the growth with TK-10 renal is 21.8%; with ACHN renal it was 15.3%; in the experiment with CAKI-1 renal, 6.51% (active); with A498 renal, -15.6% (active); in the experiment with CCRF-CEM leukemia, -6.55% (active); with MOLT-4 leukemia, -6.19% (active).
Take `O=c1c2cccc3c(Nc4c(F)cccc4F)ccc(c32)c2nc3ccccc3n12`: the growth with HCT-15 colon was 75.5%; in the experiment on HT29 colon, 93.4%; in the experiment on SNB-75 CNS it was 80%; in the experiment on SNB-19 CNS, 103%; in the experiment on PC-3 prostate, 84.5%; in the experiment on SK-MEL-5 melanoma, 81.8%. Moreover, the growth was 86.9% with UACC-62 melanoma; 86.9% in the experiment on LOX IMVI melanoma; 109% in the experiment on SK-MEL-28 melanoma; 93.8% in the experiment on SN12C renal; 50.6% in the experiment with UO-31 renal; 88% with ACHN renal. Besides, the growth in the experiment with CAKI-1 renal is 62%; in the experiment on A498 renal it was 109%; in the experiment with CCRF-CEM leukemia, 72.5%; in the experiment on MOLT-4 leukemia, 74.1%.
With `COc1cccc(-n2cc(-c3nc(Nc4cc(C)[nH]n4)c4ccccc4n3)nn2)c1`, the growth with HCT-15 colon was 29.7%; with HT29 colon, 65.5%; with SNB-75 CNS, -10.2% (active); in the experiment on SNB-19 CNS it was 73.1%; in the experiment on PC-3 prostate, 55.3%; in the experiment on SK-MEL-5 melanoma it was -42% (active). The growth is 50.8% with UACC-62 melanoma; 66.5% in the experiment on LOX IMVI melanoma; 64% in the experiment on SK-MEL-28 melanoma; 50.9% in the experiment with SK-MEL-2 melanoma; 41% in the experiment on SN12C renal; 15.4% in the experiment on UO-31 renal. The growth is 33.3% in the experiment with TK-10 renal; 24% in the experiment on ACHN renal; 2.59% (active) in the experiment on CAKI-1 renal; 36.1% in the experiment on A498 renal; 32.6% in the experiment with CCRF-CEM leukemia; 11% in the experiment on MOLT-4 leukemia.
On to `CCCCCN(CCCCC)CCC[C@@H](C)[C@H]1CC[C@H]2[C@@H]3[C@H](OCCCN)C[C@@H]4C[C@H](OCCCN)CC[C@]4(C)[C@H]3C[C@H](OCCCN)[C@]12C`, for which the growth in the experiment with HCT-15 colon was 72.3%; in the experiment with HT29 colon it was 24.5%; in the experiment with SNB-75 CNS, 70.6%; with SNB-19 CNS, 61%; with PC-3 prostate it was 80.5%; in the experiment with SK-MEL-5 melanoma, 25.1%. In addition, the growth in the experiment with UACC-62 melanoma was 13.6%; in the experiment with LOX IMVI melanoma, 3% (active); with SK-MEL-28 melanoma, 27.9%; with SN12C renal, 54.3%; in the experiment with UO-31 renal, 65.2%; in the experiment on ACHN renal, 54.7%. Further, the growth was 75.8% in the experiment with CAKI-1 renal, 92.8% with A498 renal, 15.3% in the experiment on CCRF-CEM leukemia and 41.1% with MOLT-4 leukemia.
As for `Cc1cc(Nc2nc(N3CCNCC3)nc3ccccc23)n[nH]1`, the growth in the experiment on HCT-15 colon was 70.5%; with HT29 colon, 82.1%; with SNB-75 CNS, -16.6% (active); with SNB-19 CNS it was 101%; with PC-3 prostate it was 80.8%; in the experiment on SK-MEL-5 melanoma it was 95.8%. Besides, the growth is 74.6% in the experiment with UACC-62 melanoma; 88.6% in the experiment on LOX IMVI melanoma; 86% in the experiment on SK-MEL-28 melanoma; 53.6% in the experiment on SK-MEL-2 melanoma; 76.1% with SN12C renal; 64.3% in the experiment with UO-31 renal. The growth in the experiment with TK-10 renal was 60.5%; with ACHN renal, 41.5%; in the experiment on CAKI-1 renal, 20.1%; with A498 renal, 45.3%; with CCRF-CEM leukemia it was 108%; in the experiment on MOLT-4 leukemia, 101%.
